Data published in the supplement of paper PMC7156485.
± gives the standard deviation of the averaged measurements.

Legend:
Settings in all cases: concentration: 10 µM; 24 h
[1] = tested on: HCC1569; assay: cell number relative to DMSO (% of DMSO); higher = more cells (less growth inhibition / toxicity)
Outline: (§1)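 H1.0 nuclear intensity or cell number is stated as percent of the plate control, based on the median of replicates, and HCC1569 values were smoothed for positional effects. These came from HCC1569 and TDF cells treated with compounds at 10 µM for 24 h at 37 °C in triplicate, then fixed in 3.7% formaldehyde and stained with a rabbit anti-H1.0 antibody, an AlexaFluor 647 secondary and DAPI.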

[2] = tested on: TDF; assay: as above
Outline: as §1

[3] = tested on: TDF; assay: H1.0 immunofluorescence intensity relative to DMSO (% of DMSO); higher = stronger H1.0 induction, active = 120 or more
Outline: as §1

[4] = tested on: HCC1569; assay: H1.0 immunofluorescence intensity relative to DMSO (% of DMSO); higher = stronger H1.0 induction, active = 140 or more
Outline: as §1
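For H1.0 immunofluorescence intensity relative to DMSO in this document: TDF is a line of transformed human dermal fibroblasts of mesenchymal origin.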
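For cell number relative to DMSO in this document: TDF denotes transformed human dermal fibroblasts of mesenchymal origin.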

Row | SMILES | cell number [1] | cell number [2] | H1.0 immunofluorescence intensity [3] | H1.0 immunofluorescence intensity [4]
1 | CC(NC(CCc1ccccc1)C(=O)O)C(=O)N1CCCC1C(=O)O (stereo not given) [Enalaprilat] | 98.7 | 86.2 | 104 (inactive) | 96.9 (inactive)
2 | CN(C)CCCCSC(=N)N.Cl.Cl | 99.3 | 106 | 93.8 (inactive) | 102 (inactive)
3 | Cc1[nH]c(C=C2C(=O)Nc3ccc(S(=O)(=O)N(C)c4cccc(Cl)c4)cc32)c(C)c1C(=O)N1CCN(C)CC1 [Met Kinase Inhibitor] | 81.6 | 59.6 | 92 (inactive) | 149 (active)
4 | CON(C)C(=O)[C@H](O)[C@H](Cc1ccccc1)NC(=O)c1cc2cc(Cl)ccc2[nH]1 | 103 | 110 | 88.1 (inactive) | 103 (inactive)
5 | C=C1C(=O)C23C(O)C1CCC2C12COC3(O)C(O)C1C(C)(C)CCC2O (stereo not given) [Oridonin] | 80.4 | 110 | 93 (inactive) | 111 (inactive)
6 | COC12C(COC(N)=O)C3=C(C(=O)C(C)=C(N)C3=O)N1CC1NC12 (stereo not given) [Mitomycin C] | 73.2 ± 6 | 47.6 ± 1.8 | 105 (inactive) | 96.2 (inactive)
7 | COC(=O)C=Cc1cc(O)ccc1O [2,5-Dihydroxycinnamic acid methyl ester] | 104 | 103 | 91.7 (inactive) | 93.6 (inactive)
8 | CCCCCC=CCC=CC=CC(O)CC=CCCCC(=O)O (stereo not given) | 98.1 | 99.8 | 97.3 (inactive) | 95.8 (inactive)
9 | Cc1cc(Nc2nc(NC(C)c3ccc(F)cc3)c(C#N)cc2F)n[nH]1 (stereo not given) | 51.8 | 28 | 167 (active) | 146 (active)
10 | Cc1ccc(S(=O)(=O)NC(=O)NN2CC3CCCC3C2)cc1 (stereo not given) [Gliclazide] | 101 | 106 | 89 (inactive) | 114 (inactive)
11 | CCCCCCCCC=CCCCCCCCCC(=O)O [10(Z)-Nonadecenoic acid] | 102 | 94.1 | 95.6 (inactive) | 106 (inactive)
12 | CCCCN(CCCC)CC(O)c1cc(Cl)cc2c1-c1ccc(Cl)cc1/C2=C/c1ccc(Cl)cc1 (stereo not given) | 103 | 108 | 90.7 (inactive) | 104 (inactive)
13 | N=S(=O)([O-])Cc1noc2ccccc12.[Na+] [Zonisamide sodium] | 104 | 117 | 92.2 (inactive) | 98.6 (inactive)
14 | CC(C(=O)O)c1ccc(-c2ccccc2)c(F)c1 (stereo not given) [Flurbiprofen] | 98.6 | 101 | 97.4 (inactive) | 101 (inactive)
15 | Nc1c2c(nc3ccccc13)CCCC2O.O=C(O)C=CC(=O)O (stereo not given) [Hydroxytacrine maleate] | 104 | 103 | 96.8 (inactive) | 83.4 (inactive)
16 | COC(=O)c1sccc1S(=O)(=O)Nc1ccc(Nc2ccccc2)cc1OC | 99.7 | 92.5 | 88.2 (inactive) | 112 (inactive)
17 | O=C1NC(=O)C(c2ccccc2)(c2ccccc2)N1 [Phenytoin] | 104 | 98.5 | 95.8 (inactive) | 110 (inactive)
18 | CCCNC1CCc2nc(N)sc2C1 (stereo not given) [Pramipexole] | 101 | 97.5 | 94.4 (inactive) | 107 (inactive)
19 | NS(=O)(=O)c1cc(C2(O)NC(=O)c3ccccc32)ccc1Cl (stereo not given) | 101 | 98.1 | 96.1 (inactive) | 104 (inactive)
20 | CC1(C)NC(=O)N(c2ccc([N+](=O)[O-])c(C(F)(F)F)c2)C1=O [Nilutamide] | 101 | 91 | 98.9 (inactive) | 100 (inactive)
21 | CC(C)(C)c1ccc(S(=O)(=O)C=CC#N)cc1 | 50.3 | 92.1 | 98.3 (inactive) | 135 (inactive)
22 | COCCCOc1ccnc(CS(=O)c2nc3ccccc3[n-]2)c1C.[Na+] (stereo not given) | 101 | 90.9 | 103 (inactive) | 106 (inactive)
23 | COc1cc2ncc(-c3ccccc3)nc2cc1OC [Tyrphostin AG 1296] | 98.1 | 106 | 97.3 (inactive) | 111 (inactive)
24 | O=c1ccc2cc(O)c(O)cc2o1 [Esculetin] | 101 | 94.7 | 99.6 (inactive) | 101 (inactive)
25 | Cc1ccc(F)cc1C(=O)Nc1ccc(C(=O)N2Cc3cccn3Cc3ccccc32)c(Cl)c1 | 91.6 | 95.3 | 93.2 (inactive) | 131 (inactive)
